Autofluor counter: flagged as autofluorescent in microsphere protease counterscreen. compound autofluorescence counterscreen, microsphere flow cytometry; stronger effect = higher value. fluorescence intensity (test concentration not listed). 360,000 compounds, 3.1% hits. AID 624483; in the data active means fluorescence intensity above about 16000; inconclusive means no clear call, values can overlap the other calls
BoNT A protease: BoNT A light chain protease inhibition; multiplex microsphere protease substrate cleavage, flow cytometry; inhibition, % at 10 µM; 360,000 compounds, 0.17% hits; further: plate controls were buffer without enzyme for full effect and enzyme alone for no effect
BoNT-F LC inh: BoNT F light chain protease inhibition. Multiplex microsphere protease cleavage assay, flow cytometry. inhibition, % at 10 µM. 360,000 compounds, 0.22% hits. AID 588497; in the data active means inhibition above about 35%, passing the limit was not always enough; inconclusive means no clear call, values can overlap the other calls; further: plate controls were buffer without enzyme for full effect and enzyme alone for no effect
SARS 3CLpro inh-1: SARS-CoV 3CLpro protease inhibition; 290,000 compounds, 0.14% hits; AID 1706; recombinant SARS-CoV 3CLpro, quenched FRET peptide cleavage; inhibition, % at 6 µM; P0C6X7; in the data active means inhibition above about 12%
Anthrax LF prot: anthrax lethal factor protease inhibition. P15917. multiplex microsphere protease cleavage assay, LF. inhibition, % at 10 µM. 360,000 compounds, 0.12% hits. AID 588501; further: plate controls were buffer without enzyme for full effect and enzyme alone for no effect
Target sequence (P15917 whole entry, looked up): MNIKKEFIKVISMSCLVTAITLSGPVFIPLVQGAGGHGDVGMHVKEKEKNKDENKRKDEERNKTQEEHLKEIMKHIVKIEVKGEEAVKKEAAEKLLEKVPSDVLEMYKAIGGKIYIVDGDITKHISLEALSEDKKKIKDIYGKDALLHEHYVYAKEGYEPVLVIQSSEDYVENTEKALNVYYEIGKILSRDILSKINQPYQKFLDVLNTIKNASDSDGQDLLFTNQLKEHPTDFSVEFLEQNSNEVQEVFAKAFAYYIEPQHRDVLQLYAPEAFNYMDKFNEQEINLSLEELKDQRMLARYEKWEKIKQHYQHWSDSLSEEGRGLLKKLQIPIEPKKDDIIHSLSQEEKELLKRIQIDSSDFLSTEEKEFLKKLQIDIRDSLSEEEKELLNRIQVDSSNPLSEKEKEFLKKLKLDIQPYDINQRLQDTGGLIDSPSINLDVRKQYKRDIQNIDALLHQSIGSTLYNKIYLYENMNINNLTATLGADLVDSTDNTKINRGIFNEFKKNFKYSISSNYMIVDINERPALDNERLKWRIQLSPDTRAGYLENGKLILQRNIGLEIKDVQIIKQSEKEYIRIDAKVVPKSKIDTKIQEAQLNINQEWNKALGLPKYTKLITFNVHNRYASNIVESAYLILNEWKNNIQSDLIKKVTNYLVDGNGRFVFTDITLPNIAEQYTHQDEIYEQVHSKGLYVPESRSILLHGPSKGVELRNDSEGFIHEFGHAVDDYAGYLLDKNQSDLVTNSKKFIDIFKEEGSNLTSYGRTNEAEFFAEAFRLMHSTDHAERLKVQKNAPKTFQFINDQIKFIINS
SARS 3CLpro inh-2: SARS 3CLpro inhibition, confirmation assay. shares compounds with SARS 3CLpro inh-1. QFRET protease activity assay. inhibition, % at 6 µM. 380 compounds, 36% hits. AID 1879; in the data active means inhibition above about 13%
* = called active by the depositor; ? = inconclusive; / = no result shown. Shown are actives, neighbours in structure and some others; about 3.5% of the full set was active somewhere. Unless noted, no stated cut-off is given here; in the data, active means inhibition above about 30%; inconclusive means no clear call, values can overlap the other calls; inactive means below that.

SMILES | Autofluor counter | BoNT A protease | BoNT-F LC inh | SARS 3CLpro inh-1 | Anthrax LF prot | SARS 3CLpro inh-2
NC(=O)CCn1c(C(=O)c2cc(Cl)c(N)c(Cl)c2)c2ccccc2[n+]1[O-] | 2975 | 0 | -2 | 30* | 5 | 35*
COc1ccccc1Cc1c(-c2ccc(OC)c(OC)c2)nc2cc(C)c(Br)c(C)n12 | 4221 | 2 | -1 | / | -16 | /
O=C(Cn1nnc2ccccc21)c1ccc(Cl)cc1 | ? | -4 | -9 | 35* | -5 | 35*
O=C(Cc1ccc(Cl)cc1)NCCCn1ccnc1 | 10235 | 5 | -14 | 5 | 0 | /
Cc1ccc(-n2nnnc2SCC(=O)NC(C(=O)O)(c2ccccc2)c2ccccc2)cc1C | 2222 | 0 | -3 | 14* | 2 | 4
COc1ccc(NC(=O)CSc2n[nH]c(C(C)C)n2)c([N+](=O)[O-])c1 | 3187 | 0 | 2 | -1 | -2 | /
Cc1cc(Br)c(NC(=O)COn2nnc3ccc(S(C)(=O)=O)cc32)c(Br)c1 | 3108 | -1 | 0 | 12* | 1 | 8
Cc1cc(NC(=O)COC(=O)C(Nc2ccc(C(F)(F)F)cc2Cl)C(C)C)no1 (centres undefined) | 4203 | 1 | 17 | 14* | -1 | 13*
CCC(C)c1ccc(N(C(=O)c2ccco2)C(C(=O)NC2CCCC2)c2cccnc2)cc1 (centres undefined) | 3755 | 4 | -8 | 75* | 4 | 75*
O=C(N/N=C/c1ccncc1)c1ccc(OCc2ccccc2)cc1 | 3612 | 0 | -2 | -1 | -8 | /
O=C(CN1CCCCC1)c1c[nH]c2ccccc12 | 3702 | -1 | 24 | 5 | -9 | /
COc1cccc(C(C(=O)NCC2CCCO2)N(C(=O)Cn2nnc3ccccc32)c2ccc(NC(C)=O)cc2)c1 (centres undefined) | 3758 | -3 | -19 | 31* | -2 | 34*
COc1cc(NC(=O)c2cc(Cl)nnc2Cl)cc(OC)c1OC | 2550 | 1 | 5 | 22* | 2 | 6
O=C(/C=N/O)NCCCN1CCOCC1 | 2456 | 1 | 1 | 4 | 0 | /
COc1ccccc1OCCNC(=O)c1cc(=O)[nH]c2ccccc12 | 4246 | -1 | 2 | 62* | -8 | 65*
COCCNC(=O)CCCCCn1c(=S)[nH]c2ccccc2c1=O | 22614* | ? | 1 | -2 | 2 | /
O=C(CCl)N=c1sccn1Cc1ccccc1Cl | 4674 | 0 | 5 | 41* | 7 | 58*
COc1ccc(C(=O)c2c3ccccc3[n+]([O-])n2CCC(N)=O)cc1 | 3536 | 0 | -3 | / | 1 | /
Cc1ccccc1NC(=O)CC1S/C(=N/c2nccs2)N(C)C1=O (centres undefined) | 4594 | 1 | -11 | 2 | 2 | /
COc1ccccc1/C=C1\SC(=S)N(CCC(=O)NNC(=O)c2ccccc2OC)C1=O | 4206 | -6 | -13 | 14* | -2 | 0
CC(C)CN1CCN(Cc2ccc(F)cc2Cl)CC1CCO (centres undefined) | 5773 | 1 | -3 | 4 | 6 | /
Cc1ccc(OCC(=O)N2CCN(C(=O)Cc3ccccc3)CC2)cc1 | 3266 | 0 | -2 | 2 | -4 | /
CCOCCc1nnc(NC(=O)C(C)Oc2ccccc2)s1 (centres undefined) | 4670 | 0 | -9 | 2 | 0 | /
O=C1/C(=C/c2cccc(Cl)c2)SC(=S)N1CCC(=O)N1CCCCC1CCO (centres undefined) | 5484 | 0 | 3 | 14* | -1 | 3
CCN1CCN(S(=O)(=O)c2cccc([N+](=O)[O-])c2)CC1 | 3152 | 0 | 0 | -3 | 0 | /
SMILES | Autofluor counter | BoNT A protease | BoNT-F LC inh | SARS 3CLpro inh-1 | Anthrax LF prot | SARS 3CLpro inh-2
CCC(NC(=O)Cc1cccs1)c1ccccc1 (centres undefined) | 4251 | -4 | ? | -2 | -11 | /
CCOc1ccc(N2CC(=O)SC2=S)cc1 | 7508 | 8 | 3 | -5 | 7 | /
BrC(=C\c1ccccc1)/C=N/n1cnnc1 | 5216 | 0 | -6 | 2 | -4 | /
COc1ccccc1-n1c(C)c(C(=O)O)c2cc(OC)c3ccccc3c21 | 3800 | -2 | 8 | 14* | 0 | 10
CC(C)(C)c1ccc(NC(=O)CSc2n[nH]c(=O)n2-c2cccnc2)cc1 | 5301 | 0 | 1 | 12* | -1 | -3
COc1ccc(C(=O)Nn2cnc3scc(-c4cccs4)c3c2=O)c(O)c1 | 4455 | 0 | 5 | 14* | 3 | 6
Cc1cc2c(cc1C)C(c1ccccc1F)CC(=O)N2 (centres undefined) | 3329 | -1 | ? | 13* | -1 | -2
CCc1ccc(N(C(=O)c2ccco2)C(C(=O)NC2CCCC2)c2cccnc2)cc1 (centres undefined) | 4411 | -6 | -14 | 16* | -2 | 9
COc1cc(NS(=O)(=O)c2ccc(NC(=S)NC(=O)c3ccc(F)cc3)cc2)nc(OC)n1 | 3744 | -6 | -1 | 12* | -8 | 6
O=S(=O)(c1ccc(N2CCOCC2)c(Cl)c1)N1CCOCC1 | 4115 | -7 | -31 | -8 | 0 | /
CCn1nc(-c2ccccc2)nc2c(=O)n(C)c(=O)nc1-2 | 2510 | 1 | 6 | 17* | -5 | 37*
Cc1cc(=O)oc2cc(NC(=O)Cc3ccccc3[N+](=O)[O-])ccc12 | 3381 | 0 | ? | 17* | 11 | 13*
COc1ccc(CCNC(=O)Cn2nnc(-c3cccc(OC)c3OC)n2)cc1OC | 22884* | -1 | -3 | 6 | -2 | /
CN(Cc1ccc(F)cc1)S(=O)(=O)c1nnc(NC(=O)c2ccccc2Br)s1 | 4484 | -1 | -2 | 13* | -1 | 2
COc1cc2nc(CSc3nc(-c4ccc(F)cc4)cs3)[nH]c(=O)c2cc1OC | 8974 | 0 | -1 | 3 | 2 | /
O=C(CSc1nnc(-c2cccnc2)s1)Nc1ccnc2ccccc12 | 2190 | 0 | 2 | -4 | 0 | /
Cc1ccc(C2=NN(S(=O)(=O)c3ccccc3)C(c3ccco3)C2)cc1 (centres undefined) | 7991 | -2 | 3 | / | 4 | /
CC(=O)N1CCOc2ccc(S(=O)(=O)N(C)c3ccc(C)cc3)cc21 | 5509 | 1 | -2 | 7 | -5 | /
COc1ccc(S(=O)(=O)NCCSCc2ccco2)cc1OC | 4310 | 0 | -16 | 1 | 0 | /
O=C(CCl)N1N=C(c2cccs2)CC1c1ccco1 (centres undefined) | 3533 | 1 | 2 | 38* | -3 | 83*
C=CCSc1ncccc1C(=O)NCCc1ccc(Cl)cc1 | 7097 | 1 | 20 | 4 | -15 | /
COc1ccc(-c2ccc3oc(-c4ccc(OC)cc4)c(-c4cc(OC)c(OC)c(OC)c4)c3c2)cc1 | 3868 | 1 | -1 | / | 8 | /
COc1cccc(C(C(=O)Nc2ccc(F)cc2)N(C(=O)Cn2nnc3ccccc32)C2CC2)c1 (centres undefined) | 8864 | 1 | -6 | 33* | 0 | 37*
CCN(CC)C(=O)Cn1cc(/C=C2\C(=O)NC(=O)N(c3ccccc3F)C2=O)c2ccccc21 | 3074 | -3 | 1 | 17* | 1 | 23*

High-throughput results deposited in PubChem BioAssay by several laboratories.
